The results in this text go back to PubChem BioAssay (Tox21).

Where “and” joins values, the source holds several entries; their conditions need not be identical. Identical values can stand only once. Results filed as inconclusive are left out. Entries that show only a call come without a potency. Some compounds were tested as several samples or in several runs, with calls that do not always agree. Calls of active or inactive are those of the source. Unless noted, the call rests on the fitted dose curve.

Estrogen receptor beta (Homo sapiens), sequence (Q92731 whole entry, looked up): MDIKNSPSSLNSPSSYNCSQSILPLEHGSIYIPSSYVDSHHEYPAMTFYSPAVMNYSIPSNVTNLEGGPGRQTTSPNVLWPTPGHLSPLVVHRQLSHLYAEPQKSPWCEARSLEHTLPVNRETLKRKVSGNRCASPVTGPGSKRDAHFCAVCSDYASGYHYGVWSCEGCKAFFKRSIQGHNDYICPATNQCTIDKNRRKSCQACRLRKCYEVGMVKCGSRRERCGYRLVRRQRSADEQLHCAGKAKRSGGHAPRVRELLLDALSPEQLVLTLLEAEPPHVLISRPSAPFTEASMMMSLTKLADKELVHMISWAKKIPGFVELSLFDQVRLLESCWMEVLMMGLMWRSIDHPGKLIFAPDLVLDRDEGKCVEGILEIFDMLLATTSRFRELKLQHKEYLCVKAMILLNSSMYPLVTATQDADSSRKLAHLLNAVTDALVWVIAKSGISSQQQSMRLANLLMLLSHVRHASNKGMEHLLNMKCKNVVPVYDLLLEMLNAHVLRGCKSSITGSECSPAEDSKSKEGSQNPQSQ

Tested on in one experiment: not listed separately
As to the kind of experiment: qHTS assay to identify small molecule antagonists of the sonic hedgehog signaling (Shh) pathway - cell viability counter screen (AID 1259367; active means well fitted cell-killing curve with a large enough effect in the repeat runs; further: nearly all actives have a fitted effect of over 55% in size; further: potency means the concentration at half of the fitted maximal effect). The note with it: NIH/3T3 Gli1-Luc viability, CellTiter-Fluor, 24 h; series mostly up to 92.4 µM; viability change, negative = cytotoxic: at the top concentration. The method, boiled down:
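Fluorescence read-out (CellTiter-Fluor, 1 hr at 37C) taken after 23 hr compound treatment of 3T3 Gli1-Luc cells stimulated with conditioned medium. Cells were seeded at 2,000 per well and pre-incubated 4 hr.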
(In general: Quantitative high-throughput screening tests each substance at several concentrations.)
On to `c1ccc2c(c1)ccc1ccccc12`, for which the Potency entry was “inactive”.
For `CCCCCOC(C)=O`, the “viability change, negative = cytotoxic” value was 3.03% (inactive).
As to `CCCC(C)=O`, the Potency entry was “inactive”.
On the same count and under the same terms, in the case of `Oc1cccc2ccccc12` it was “inactive”; in that of `C=C(C)C(=O)OCCOCCOCCOC(=O)C(=C)C`, “inactive”.
On the same count and under the same terms, in the case of `CCCCC(CC)COC(=O)CS` (centres undefined) it was “inactive”; in that of `CN(C)CCC(c1ccc(Cl)cc1)c1ccccn1` (centres undefined), 68.7 µM (active).
As to `CC(C)(N)CO`, the Potency entry was “inactive”.
Still for that read-out and setting: as for `Nc1ccccc1[N+](=O)[O-]`, the entry is “inactive”; as for `CCc1cccc(C)c1N`, “inactive”.
Consider `O=C(Oc1ccccc1)c1ccccc1`, for which the “viability change, negative = cytotoxic” value was 6.91% (inactive).
As for `CCCCC(CC)COC(=O)CCCCC(=O)OCC(CC)CCCC` (centres undefined), the Potency entry is “inactive”.
With `C=C(C)C(=O)O[C@H]1C[C@@H]2CC[C@@]1(C)C2(C)C`, the Potency result is “inactive”.
The same measure, in the same setting: as for `O=C(O)CCCCCCCCCCC(=O)O`, the entry is “inactive”; as for `Cc1cc(C)c(C)cc1C`, “inactive”; as for `O=C(CC(C(=O)OC1CCCCC1)S(=O)(=O)O)OC1CCCCC1` (centres undefined), “inactive”.
Same read-out and setting: as for `CCCCCCOCCO`, the entry is “inactive”; as for `Cc1occc(=O)c1O`, “inactive”; as for `CC(=O)c1ccccc1`, “inactive”.
Consider `CCCCCC/C(C=O)=C\c1ccccc1`, for which the Potency result is “inactive”.

Tested on in the next experiment: not listed separately
The experiment can be described thus: qHTS assay to identify small molecule agonists of the sonic hedgehog signaling (Shh) pathway (AID 1259368).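 Further: NIH/3T3-derived 3T3Gli1-Luc cells carrying a stable Gli1-driven firefly luciferase reporter; nearly all actives have a fitted effect of over 15% in size.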 The note with it: NIH/3T3 Gli1-Luc reporter, luciferase, 24 h, stronger effect = higher value; series mostly up to 92.4 µM; activity change: at the top concentration. The method, boiled down:
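Quantitative high-throughput format using a Gli1-driven firefly luciferase reporter line derived from NIH/3T3 cells. After a 24 hr compound treatment at 37 C and 5% CO2, luminescence reported Gli1 response element activity.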
For `Cc1cccnc1`, the compound was classed as inactive.
On the same count and under the same terms, in the case of `CCCCCCCCCCCCc1ccccc1` it was “inactive”; in that of `CN(C)CCCN`, “inactive”.
Regarding `c1ccc2scnc2c1`, the call was inactive.
Still for that read-out and setting: as for `OCC(CO)(CBr)CBr`, the entry is “inactive”.
The same measure, in the same setting: as for `CCCCCCCCCC`, the entry is “inactive”; as for `CC1=C(C)S(=O)(=O)CCS1(=O)=O`, “inactive”.
Still for that read-out and setting: in the case of `O=c1[nH]nnc2ccccc12` it was “inactive”.
As to `COS(C)(=O)=O`, the outcome was inactive.
`O=S1(=O)CC=CC1`: the outcome was inactive.
Same read-out and setting: in the case of `CC1CCC(C(C)C)C(O)C1` (centres undefined) it was “inactive”.
The same measure, in the same setting: in the case of `CCC(O)OC(O)CC` (centres undefined) it was “inactive”; in that of `CCN(CC)c1ccc(C(=O)c2ccccc2C(=O)O)c(O)c1`, “inactive”.
The same measure, in the same setting: in the case of `Cc1cccc(O)c1` it was “inactive”; in that of `O=S(=O)(O)c1ccc2ccccc2c1`, “inactive”.
For `CCCCCCCCCCCCOCCO`, the compound was called inactive.
With `Fc1ccc(Br)cc1`, the outcome was inactive.
For the compound `O=C(O)c1cc(C(=O)O)cc(S(=O)(=O)O)c1`, the outcome was inactive.
Same read-out and setting: in the case of `O=C(O)c1ccc(C(=O)O)cc1` it was “inactive”.
Consider `c1ccc2c(c1)ccc1ccccc12`, for which the outcome was inactive.
`CCCCCOC(C)=O`: the outcome was inactive.
Same read-out and setting: in the case of `CCCC(C)=O` it was “inactive”.
For the compound `Oc1cccc2ccccc12`, the compound was classed as inactive.
The same measure, in the same setting: in the case of `C=C(C)C(=O)OCCOCCOCCOC(=O)C(=C)C` it was “inactive”; in that of `CCCCC(CC)COC(=O)CS` (centres undefined), “inactive”; in that of `CN(C)CCC(c1ccc(Cl)cc1)c1ccccn1` (centres undefined), “inactive”.
`CC(C)(N)CO`: the call was inactive.
On the same count and under the same terms, in the case of `Nc1ccccc1[N+](=O)[O-]` it was “inactive”; in that of `CCc1cccc(C)c1N`, “inactive”; in that of `O=C(Oc1ccccc1)c1ccccc1`, “inactive”.
Same read-out and setting: in the case of `CCCCC(CC)COC(=O)CCCCC(=O)OCC(CC)CCCC` (centres undefined) it was “inactive”.
For `C=C(C)C(=O)O[C@H]1C[C@@H]2CC[C@@]1(C)C2(C)C`, the result was inactive.
Still for that read-out and setting: in the case of `O=C(O)CCCCCCCCCCC(=O)O` it was “inactive”; in that of `Cc1cc(C)c(C)cc1C`, “inactive”; in that of `O=C(CC(C(=O)OC1CCCCC1)S(=O)(=O)O)OC1CCCCC1` (centres undefined), “inactive”.
On to `CCCCCCOCCO`, for which the outcome was inactive.
`Cc1occc(=O)c1O`: the compound was classed as inactive.
The same measure, in the same setting: as for `CC(=O)c1ccccc1`, the entry is “inactive”; as for `CCCCCC/C(C=O)=C\c1ccccc1`, “inactive”.

Tested on in another experiment: not listed separately
As to the kind of experiment: qHTS assay to identify small molecule antagonists of the sonic hedgehog signaling (Shh) pathway (AID 1259369). Further: nearly all actives have a fitted effect of over 45% in size. Further: potency means the concentration at half of the fitted maximal effect. The note with it: NIH/3T3 Gli1-Luc reporter, Shh antagonist, luminescence 24 h; series mostly up to 92.4 µM; activity change, negative = inhibition: at the top concentration. The method, boiled down: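 Stable Gli1-Luc reporter NIH/3T3 clone; quantitative HTS in stimulated mode with conditioned medium. Luminescence measured after 24hr compound treatment at 37 C.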
With `CCCCCCCCCCCCc1ccccc1`, the Potency result was “inactive”.
Regarding `c1ccc2scnc2c1`, the Potency result was “inactive”.
Same read-out and setting: in the case of `OCC(CO)(CBr)CBr` it was “inactive”.
In the case of `CCCCCCCCCC`, the “activity change, negative = inhibition” value was 35% (inactive).
As for `CC1=C(C)S(=O)(=O)CCS1(=O)=O`, the Potency was 21.3 µM (active) and 38.6 µM (active).
Same read-out and setting: in the case of `O=S1(=O)CC=CC1` it was 6.62 µM (active) and inactive; in that of `CC1CCC(C(C)C)C(O)C1` (centres undefined), “inactive”.
Still for that read-out and setting: as for `CCN(CC)c1ccc(C(=O)c2ccccc2C(=O)O)c(O)c1`, the entry is “inactive”.
For the compound `Cc1cccc(O)c1`, the “activity change, negative = inhibition” value is 5.96% (inactive).
As for `O=C(O)c1cc(C(=O)O)cc(S(=O)(=O)O)c1`, the Potency entry is “inactive”.
On the same count and under the same terms, as for `Oc1cccc2ccccc12`, the figure is 6.28 µM (active) and 15.4 µM (active); as for `CCCCC(CC)COC(=O)CS` (centres undefined), “inactive”.
The same measure, in the same setting: as for `CC(C)(N)CO`, the entry is “inactive”; as for `CCCCC(CC)COC(=O)CCCCC(=O)OCC(CC)CCCC` (centres undefined), “inactive”.
As to `O=C(CC(C(=O)OC1CCCCC1)S(=O)(=O)O)OC1CCCCC1` (centres undefined), the “activity change, negative = inhibition” value is 4.89% (inactive).
Turning to `CCCCCCOCCO`, the Potency result is “inactive”.
Take `CC(=O)c1ccccc1`: the Potency entry was “inactive”.
On the same count and under the same terms, in the case of `CCCCCC/C(C=O)=C\c1ccccc1` it was “inactive”.

For another experiment, the target named is Estrogen receptor beta (Homo sapiens) (UniProt Q92731). The experiment can be described thus: qHTS assay to identify small molecule agonists of the estrogen receptor beta (ER-beta) signaling pathway (AID 1259377; active means well fitted activation curve with a large enough effect in the signal ratio in the repeat runs, not every such curve was filed as active; the % refers to the signal ratio). The note with it: ER-beta-UAS-bla HEK293T, beta-lactamase FRET ratio, 16 h; series mostly up to 92.4 µM; activation: at the top concentration. The method, boiled down:
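In HEK293T cells bearing a UAS-beta-lactamase reporter under ER-beta control, DMSO-delivered compounds were incubated for 16 hr at 37C. Activity was detected as fluorescence 2 hours after LiveBLAzer B/G FRET substrate addition.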
Consider `Cc1cccnc1`, for which the Potency result is “inactive”.
On to `c1ccc2scnc2c1`, for which the “activation” value is -0.265% (inactive).
Regarding `CCCCCCCCCC`, the Potency entry was “inactive”.
Regarding `CC1=C(C)S(=O)(=O)CCS1(=O)=O`, the Potency entry is “inactive”.
Same read-out and setting: in the case of `O=c1[nH]nnc2ccccc12` it was “inactive”; in that of `O=S1(=O)CC=CC1`, “inactive”; in that of `CC1CCC(C(C)C)C(O)C1` (centres undefined), “inactive”.
As to `CCN(CC)c1ccc(C(=O)c2ccccc2C(=O)O)c(O)c1`, the Potency entry is “inactive”.
With `Cc1cccc(O)c1`, the “activation” value was 2.3% (inactive).
Turning to `Oc1cccc2ccccc12`, the Potency result was “inactive”.
As for `CC(C)(N)CO`, the Potency result is “inactive”.
As to `Nc1ccccc1[N+](=O)[O-]`, the “activation” value was -0.465% (inactive).
For `O=C(Oc1ccccc1)c1ccccc1`, the Potency result is “inactive”.
Turning to `CCCCC(CC)COC(=O)CCCCC(=O)OCC(CC)CCCC` (centres undefined), the Potency result was “inactive”.
Take `O=C(CC(C(=O)OC1CCCCC1)S(=O)(=O)O)OC1CCCCC1` (centres undefined): the “activation” value was 0.297% (inactive).
Regarding `CCCCCCOCCO`, the Potency entry is “inactive”.
Turning to `CCCCCC/C(C=O)=C\c1ccccc1`, the “activation” value is 10.1% (inactive).
